Source: PubChem BioAssay
Compounds with a hit are over-represented: about 11% of the library has one in this group of screens.
Pf growth 96h: P. falciparum growth inhibition at 96 hours | Potency, µM (series often up to 28.7 µM), usual class: inhibitors | 320,000 tested, 6.9% active | P. falciparum luciferase reporter growth, 96 h | AID 504834
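Cell-based qHTS: luciferase-tagged P. falciparum in erythrocytes (2% hematocrit, 0.05% parasitemia final) incubated with compounds for 96 hours, 37 C, 5% CO2; luciferase detection reagent then added and luminescence measured.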
AmpC no deterg: AmpC beta-lactamase inhibition without detergent; P00811; AmpC nitrocefin hydrolysis, absorbance 480 nm, 0.0001% Triton; Potency, µM (highest dose often 57.1 µM), actives largely listed as inhibitors; 330,000 tested, 0.52% active; AID 485341; also: nearly all actives have a fitted effect of over 20% in size
Target sequence (P00811 whole entry, looked up): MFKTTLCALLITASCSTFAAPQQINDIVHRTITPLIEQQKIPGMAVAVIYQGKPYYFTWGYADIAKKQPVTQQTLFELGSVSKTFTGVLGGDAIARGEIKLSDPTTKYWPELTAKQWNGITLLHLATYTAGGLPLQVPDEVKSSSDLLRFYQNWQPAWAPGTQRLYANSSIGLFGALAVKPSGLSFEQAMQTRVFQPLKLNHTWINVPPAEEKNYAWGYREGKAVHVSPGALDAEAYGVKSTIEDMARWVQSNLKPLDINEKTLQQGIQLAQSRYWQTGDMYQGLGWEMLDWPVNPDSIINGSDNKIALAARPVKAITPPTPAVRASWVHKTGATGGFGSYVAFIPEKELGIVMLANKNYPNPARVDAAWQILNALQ
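20 mM phosphate pH 7.0 + 0.01% (detergent screen) or 0.0001% Triton X-100; 5.3 nM AmpC reagent; cpd preinc 15 min RT; nitrocefin (800 uM stock) to start; A480 q20 s × 4 min; Activity was normalised to no-enzyme and no-compound control wells.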
AmpC detergent: blocks E. coli AmpC beta-lactamase in detergent assay. P00811. AmpC hydrolysis of nitrocefin, absorbance 480 nm, 0.01% Triton. Potency, µM (doses to about 114 µM), hits mostly inhibitors. 370,000 tested, 0.041% active; also: nearly all actives have a fitted effect of over 25% in size
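20 mM phosphate pH 7.0 + 0.01% (detergent screen) or 0.0001% Triton X-100; 5.3 nM AmpC reagent; cpd preinc 15 min RT; nitrocefin (800 uM stock) to start; A480 q20 s × 4 min; Activity was normalised to no-enzyme and no-compound control wells.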
AMA1 RON2 block: disrupts binding of P. falciparum AMA1 to RON2; AlphaScreen AMA1-biotinylated RON2 peptide binding; Potency, µM (top dose mostly 58.2 µM), actives largely listed as inhibitors; 360,000 tested, 0.2% active; also: nearly all actives have a fitted effect of over 45% in size
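AMA1 (3D7) with his tag at 25 nM final met compounds first, then biotinylated RON2 peptide at 25 nM; detection used donor plus acceptor beads, 10 µg/mL apiece, read by AlphaScreen after 30 min at room temperature.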
Pf growth 48h: inhibits P. falciparum growth in the first generation, 48 h; P. falciparum luciferase growth in erythrocytes, 48 h; Potency, µM (highest dose often 28.7 µM), hits mostly inhibitors; 310,000 tested, 5.9% active
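Read-out is firefly luciferase luminescence from an integrated reporter in P. falciparum, so falling signal marks reduced parasite growth. Infected erythrocytes were at 2% hematocrit and 0.1% parasitemia (final) in Albumax-supplemented RPMI 1640.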
HCV inhibitor: inhibitors of hepatitis C virus infection; Potency, µM (highest dose often 41.8 µM), actives largely listed as inhibitors; 340,000 tested, 3.4% active; Huh7.5.1 HCVcc-Cre infection, luciferase reporter, 44 h; AID 651820
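A cell-based infection assay in which seeded cells (1,000 per well) receive test compound after 4 h, are inoculated with HCVcc-Cre at approximately 0.5 moi, and are incubated 44 h before luminescence detection.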
Numbers stand for hits; . = inactive; ? = inconclusive; / = not tested or not shown. Calls follow the shape of the dose curve; as a rule, active = well fitted curve in the direction sought with a large enough effect; inconclusive = small, poorly fitted or top-dose-only effect, or another doubt; inactive = no such curve, though single readings can be large; an effect the other way counts as inactive or inconclusive.

SMILES	Pf growth 96h	AmpC no deterg	AmpC detergent	AMA1 RON2 block	Pf growth 48h	HCV inhibitor
COc1ncnc2c1oc1nc(CC(C)C)c3c(c12)CC(C)(C)OC3	?	.	.	.	2.1µM	.
CCC(=O)Nc1nc(-c2ccc3c(c2)OCCO3)cs1	.	39.8µM	?	.	.	?
COc1ccc(C)cc1NC(=O)c1nnn(-c2c(C)cccc2C)c1C	/	/	.	/	/	/
O=S(=O)(c1ccc(SCc2ccccc2)nc1)N1CCCC1	.	.	?	.	.	?
N#C/C(=C\c1ccc[nH]1)C(=O)NC1CC1	/	.	.	.	.	.
CC(=O)Nc1ccc(Nc2nc(C)c([N+](=O)[O-])c(N(C)c3ccccc3)n2)cc1	?	.	.	.	?	18µM
O=C(N/N=C/c1ccc2c(c1)OCO2)c1ccc2c(c1)OCCO2	.	.	.	.	.	.
CCOc1ccccc1C(=O)N(Cc1ccco1)Cc1ccco1	/	/	.	/	/	/
CCOc1ccc(C(=O)NCCC2=CCCCC2)cc1OCC	.	.	.	.	.	5µM
COc1ccc(CNS(=O)(=O)c2ccc(N3CCCCS3(=O)=O)cc2)cc1	/	/	.	/	/	/
CCc1nc2cccnc2n1-c1ccc(CC(=O)Nc2cccc(C)c2C)cc1	/	/	.	/	/	/
CCCCCOC(=O)CSc1ncnc2c1sc1nc(N3CCOCC3)c3c(c12)CCCC3	/	/	.	/	/	/
COc1cccc(NC(=O)C(=O)N/N=C/c2ccc3c(c2)OCO3)c1	10µM	.	?	.	.	.
COc1ccc(C(CCNCc2ccc(N(C)C)cc2)C(C)C)cc1 (stereo unspecified)	7.4µM	.	.	?	9.3µM	?
O=C(NC1CCCC1)C(c1ccc(Cl)cc1)N1CCc2ccccc21 (stereo unspecified)	5.86µM	.	?	.	/	.
O=[N+]([O-])c1ccccc1/C=N/N1CCN(Cc2ccccc2)CC1	?	.	.	28µM	.	.
Cc1ccc2cc(C3C(C#N)=C(N)Oc4c3ccc3cccnc43)c(=O)[nH]c2c1 (stereo unspecified)	2.62µM	.	.	.	?	11.2µM
C#Cc1cccc(Nc2ncnc3cc(OCCOC)c(OCCOC)cc23)c1	6µM	/	/	/	13µM	/
COC(=O)c1ccc(NC(=S)NCCc2ccccc2C)cc1	.	.	.	.	.	.
CCOc1cc(C(=O)N/N=C/c2ccoc2)cc(OCC)c1OCC	?	.	.	.	.	.
Cc1ccc(/C=C/S(=O)(=O)NCc2ccc(F)cc2)cc1	?	.	.	.	10.4µM	.
Cc1ccccc1NC(=O)Nc1ccc(C(F)(F)F)cc1	.	.	.	.	.	?
CCn1c(C)c(C(C)=O)c(N2CCN(c3ccccc3)CC2)nc1=S	.	.	.	.	/	.
O=C(Nc1nc2n(n1)C(c1ccccc1)C=C(c1ccccc1)N2)c1ccccc1 (stereo unspecified)	/	/	.	/	/	/
COc1ccc(CCNC(=O)C23CN(Cc4ccccc4)CC2C(c2ccc([N+](=O)[O-])cc2)=NO3)cc1 (stereo unspecified)	?	.	.	.	5.2µM	?
O=C(NCc1ccco1)c1ccc(N2CCOCC2)c([N+](=O)[O-])c1	?	.	.	.	.	.
Cc1ccc(NC(=O)CN2C(=O)CC(c3ccco3)Sc3ccccc32)cc1Cl (stereo unspecified)	/	/	.	/	/	/
CCCC1(c2ccccc2)NC(=O)N(CC(=O)Nc2cc(S(=O)(=O)N3CCOCC3)ccc2Cl)C1=O (stereo unspecified)	13.1µM	.	.	.	.	.
Cc1cccc(C(=O)NC(NCc2ccco2)C(Cl)(Cl)Cl)c1 (stereo unspecified)	.	.	.	.	.	.
O=c1c2ccccc2c(C=Nc2ccccc2O)c(O)n1-c1nccs1	?	.	.	.	13µM	?
